In the library only some 3.3% were active in any assay of this set; here they are far more common.
TbPYK inhibitor: qHTS of Trypanosoma Brucei Inhibitors; pyruvate kinase (Trypanosoma brucei), Q57TT1; TbPYK enzyme, Kinase-Glo Plus ATP luminescence, 45 min; Potency, µM (top dose mostly 76.8 µM), without a hit: at the highest dose activity, negative = inhibition, hits mostly inhibitors; hit rate 0.12% among 410,000; also: % is scaled to controls: 0 for no effect and ±100 for the full control effect; nearly all actives have a fitted effect of over 50% in size
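Activity of T. brucei pyruvate kinase was followed by Kinase-Glo Plus luminescence after the enzyme reacted 45 min at room temperature with 130 uM ADP (final) and substrate. Test compounds were added before ADP at multiple concentrations.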
Sm TGR block: qHTS Assay for the Inhibitors of Schistosoma Mansoni Peroxiredoxins. Schistosoma mansoni thioredoxin glutathione reductase (TGR), Q962Y6. hit rate 3% among 360,000. Potency, µM (doses to about 114 µM), for inactives: at the top dose activity change, negative = inhibition, hits mostly inhibitors. AID 485364, 2010. purified TGR, DTNB reduction, TNB absorbance 405 nm; also: % is scaled to controls: 0 for no effect and ±100 for the full control effect; nearly all actives have a fitted effect of over 60% in size
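First, TGR (20 nM dispensed) and NADPH were mixed with compound. Second, a 15 min room-temperature incubation followed. Third, further NADPH and then DTNB were added to start the reaction. Finally, TNB absorbance was monitored kinetically.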
SARS PLpro yeast: qHTS of Yeast-based Assay for SARS-CoV PLP; S. cerevisiae expressing SARS-CoV PLpro, growth rescue; Potency, µM (top dose mostly 32.9 µM), for the others: top-dose activity, positive = growth rescue, actives largely listed as activators; hit rate 0.19% among 330,000; AID 485353, 2010; calls by dose curve; also: 0% is about no effect; nearly all actives have a fitted effect of over 55% in size
RE007 growth inh: qHTS Assay for Inhibitors of the HIV-1 protein Vpr | S. pombe RE007 Vpr strain, BacTiter-Glo ATP luminescence, 24 h | Potency, µM (doses to about 92.2 µM), for inactives: top-dose activity change, negative = less growth, most hits filed as inhibitors | hit rate 0.21% among 360,000 | AID 651644, 2012; active = well fitted falling curve with a large enough effect; inconclusive = small, poorly fitted or top-dose-only effect; inactive = no such curve, though single readings can be large or run the other way; also: % is scaled to controls: 0 for no effect and ±100 for the full control effect; nearly all actives have a fitted effect of over 50% in size
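Fission yeast strain RE007, carrying one chromosomally integrated HIV-1 vpr copy, was seeded at OD 0.01 in PMG+AL medium with 23 nL pinned compound. After 24 h at 30 °C and 99% humidity, viability was read by BacTiter-Glo luminescence.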
AmpC inh detg: qHTS Inhibitors of AmpC Beta-Lactamase (assay with detergent). P00811. AmpC hydrolysis of nitrocefin, absorbance 480 nm, 0.01% Triton. Potency, µM (series often up to 114 µM), for inactives: at the top dose activity change, negative = inhibition, usual class: inhibitors. hit rate 0.041% among 370,000;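 also: 0% = no-compound wells and -100% = no-enzyme wells; nearly all actives have a fitted effect of over 25% in size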
Target sequence (P00811 whole entry, looked up): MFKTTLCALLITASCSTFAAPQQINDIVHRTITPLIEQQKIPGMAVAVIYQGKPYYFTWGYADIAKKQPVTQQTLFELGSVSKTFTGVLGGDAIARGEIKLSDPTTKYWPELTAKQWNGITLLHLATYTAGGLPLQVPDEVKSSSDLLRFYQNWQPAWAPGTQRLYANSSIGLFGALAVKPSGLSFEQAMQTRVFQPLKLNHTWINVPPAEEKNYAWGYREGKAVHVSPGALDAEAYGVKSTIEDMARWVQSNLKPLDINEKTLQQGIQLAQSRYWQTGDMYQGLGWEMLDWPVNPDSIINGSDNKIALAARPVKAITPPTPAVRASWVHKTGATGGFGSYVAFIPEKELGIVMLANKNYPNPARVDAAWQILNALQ
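AmpC (5.3 nM in the dispensed reagent) in 20 mM phosphate pH 7.0 with 0.01% (detergent screen) or 0.0001% Triton X-100 was preincubated with compounds for 15 min at room temperature. Nitrocefin was then added from an 800 uM solution, and hydrolysis was followed at 480 nm.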
AmpC no deterg: qHTS Inhibitors of AmpC Beta-Lactamase (assay without detergent); Potency, µM (doses to about 57.1 µM), inactives show top-dose activity change, negative = inhibition, most hits filed as inhibitors; hit rate 0.52% among 330,000; AmpC nitrocefin hydrolysis, absorbance 480 nm, 0.0001% Triton;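 also: plate controls were no compound for no effect and no enzyme for full effect; nearly all actives have a fitted effect of over 20% in size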
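20 mM phosphate pH 7.0 + 0.01% (detergent screen) or 0.0001% Triton X-100; 5.3 nM AmpC reagent; cpd preinc 15 min RT; nitrocefin (800 uM stock) to start; A480 q20 s × 4 min; Activity was normalised to no-enzyme and no-compound control wells.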
* hit, by the source's call; ? = inconclusive; . = no result shown; [ ] = dose if it differs, or a comment. Unless noted, calls follow the shape of the dose curve; as a rule, active = well fitted curve in the direction sought with a large enough effect; inconclusive = small, poorly fitted or top-dose-only effect, or another doubt; inactive = no such curve, though single readings can be large; an effect the other way counts as inactive or inconclusive. Potency is read from the fitted curve at half-maximal effect.

SMILES | TbPYK inhibitor | Sm TGR block | SARS PLpro yeast | RE007 growth inh | AmpC inh detg | AmpC no deterg
CC(Sc1nnc(-c2cccs2)n1-c1ccccc1)C(=O)NCc1ccco1 (stereo not given) | -14% | 45µM* | 6% | 14% | -7% | -14%
Clc1ccc(-c2noc3ncnc(NCCCN4CCN(c5ccccc5)CC4)c23)cc1 | 7% | 7% | . | . | -2% | .
C#Cc1ccc([C@H]2C=C(C(=O)N3CCN(Cc4ccccc4)CC3)O[C@@H](OCc3ccc(CO)cc3)C2)cc1 | -6% | 45µM* | -1% | -28% | -4% | 75%
CCC(=O)NC(=S)NNC(=O)c1ccc(OC)cc1 | 2% | 0% | -3% | -12% | 56µM* | -44%
COc1ccc(N2CCN(C(=O)CSc3nnnn3-c3ccc4c(c3)OCCO4)CC2)cc1 | 0% | -6% | 3% | 8% | ? | 25%
CCc1ccccc1NC(=O)COC(=O)C1C2CC3OC(=O)C1C3C2 (stereo not given) | 3% | 2% | 5% | -3% | 9% | -7%
Cc1nc2cccnc2n1-c1cccc(C(=O)N2CCN(c3ccc(Cl)cc3)CC2)c1 | 1%[15.4 µM] | 5% | . | . | -1% | .
CCOc1ccccc1NC(=O)CN1C(=O)COc2ccc(S(=O)(=O)Nc3ccccc3)cc21 | -2% | 1% | . | . | 26% | .
COc1cccc(NC(=O)c2nc(S(C)(=O)=O)ncc2Cl)c1 | -3% | 10µM* | -3% | -1% | -12% | 0%
Cc1cc(Cl)c(S(=O)(=O)Nc2ccc3c(c2)OCCO3)cc1OCC(=O)NC1CCCCC1 | -14% | -5% | 0% | -12% | ? | -41%
CCOC(=O)c1c(C)oc2nc(C)nc(NCCc3ccc(OCC)cc3)c12 | -7% | 5% | . | . | 19% | .
CCCCCCn1c(C(C)NC(=O)c2ccco2)nc2ccccc21 (stereo not given) | -7% | 40µM* | 0% | -5% | 4% | 68%
CC(=C1C(=O)c2ccccc2C1=O)N1CCN(Cc2ccccc2)CC1 | -20% | 40µM* | -4% | -9% | ? | -19%
Cc1ccc(-n2c(CCC(=O)O)ccc2-c2cccs2)cc1 | -25% | 13µM* | 0% | -14% | 0% | -45%
CC1CCOC(c2coc3ccccc3c2=O)O1 (stereo not given) | -2% | -7% | 0% | -28% | -3% | -13%
CCc1nnc2c(Nc3ccc(Br)c(C)c3)nc3ccccc3n12 | 1% | 5% | . | . | 2% | .
Cc1cc(NC(=O)CCl)nn1C | 7% | 28µM* | 17% | 4% | -5% | -16%
Cc1ccc(S(=O)(=O)c2cnc(SCC(=O)Nc3cc(C)cc(C)c3)nc2N)cc1 | 7% | -10% | . | . | -7% | .
O=c1[nH]c(Nc2ccccc2)cc2ccccc12 | -9% | 16µM* | -33% | ? | -15% | -19%
c1ccc2c(c1)nc1n2CC2CON(C3CCCCC3)C12 (stereo not given) | 5% | 2% | 0% | -5% | -4% | -9%
Oc1cc2c(cc1C(c1ccc(Br)cc1)N1CCCC1)OCO2 (stereo not given) | 9% | 0.71µM* | -5% | ? | -4% | -31%
CCC1CCCCN1C(=O)CSc1n[nH]c(-c2ccccc2)n1 (stereo not given) | 10% | 4% | . | . | 12% | .
CCOC(=O)CSc1nnc(NCC(=O)OC(C)C)c(=O)[nH]1 | -25% | 13µM* | -1% | 12% | -8% | -21%
CCCCn1c(N)c(N(CC(C)C)C(=O)c2cc(-c3ccco3)nc3ccccc23)c(=O)[nH]c1=O | -13% | 22µM* | ? | 9% | -21% | -29%
O=C(NCc1ccco1)c1ccc2c(c1)N(Cc1ccc(F)cc1)C(=O)c1ccccc1S2=O (stereo not given) | 1% | 0% | . | . | -7% | .
SMILES | TbPYK inhibitor | Sm TGR block | SARS PLpro yeast | RE007 growth inh | AmpC inh detg | AmpC no deterg
O=C(CCS(=O)(=O)c1cccc2nonc12)Nc1c(F)cccc1F | -2% | 11µM* | . | . | ? | .
COc1ccc(/C=C/C(=O)Nc2sc(C)c(C)c2C(=O)O)cc1 | 0% | 4% | . | . | 12% | .
O=C(O)c1cccc(N2C(=O)c3cc([N+](=O)[O-])cc4cc([N+](=O)[O-])cc(c34)C2=O)c1 | -8% | 2µM* | 5% | -8% | -17% | -32%
COc1ccc(C(=O)N/N=C(\C)c2ccc3c(c2)C2C=CCC2C(c2ccccc2)N3)cc1 (stereo not given) | -17% | 10µM* | 5% | -12% | -9% | -4%
Cc1nc(NCc2ccco2)c2cn[nH]c2n1 | 0% | . | . | 12% | . | .
CC1CCc2nn(CC(=O)NCCCN3CCCC3=O)cc2C1 (stereo not given) | -3% | -24% | 12% | 3% | -6% | -10%
Cc1cccnc1NC(=O)c1ccc(Br)o1 | 5% | -9% | 0% | 9% | ? | 81%
O=C(CSc1ncn[nH]1)CSc1ncn[nH]1 | -14% | 40µM* | 1% | -14% | 0% | -18%
COc1ccc(-c2c3c(cc4ncn(Cc5ccccc5)c24)COC3=O)cc1 | -4% | 32µM* | 0% | 31% | 4% | -18%
O=[N+]([O-])c1cc(-c2ccc(/C=N\n3cnnc3)o2)cc([N+](=O)[O-])c1 | -2% | 40µM* | -3% | 13% | 1% | ?
O=C(/N=C1\NC(=O)C(F)(C(F)(F)F)S1)NC1CCCCC1 (stereo not given) | ? | 13µM* | 3% | -6% | 1% | -20%
CCN(CC)c1ccc(N=Cc2ccccc2[N+](=O)[O-])cc1 | -23% | ? | 14% | ? | ? | -23%
COc1ccc(S(=O)(=O)N[C@@H](CSCc2ccccc2)C(=O)O)cc1 | 2% | 40µM* | 0% | 17% | -7% | -9%
O=C(CCS(=O)(=O)c1ccccc1)N(CCCN1CCOCC1)c1nc2ccc(F)cc2s1 | -2% | 13µM* | 7% | -4% | -24% | 138%
Cc1nn(-c2ccc(Cl)cc2)c2nc(-c3cccnc3)cc(C(F)(F)F)c12 | 1% | -9% | . | . | 1% | .

Screening results: PubChem, National Center for Advancing Translational Sciences (NCATS)
